In PubChem BioAssay (NCI) one finds growth data, which are given here for eight compounds.

About 83,000 compounds went through this panel and 20% of them were active in at least one assay; those are over-represented in the sample as a whole.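 Results are percent growth after 48 hours of single-concentration exposure. 100 means growth as in untreated cells, lower positive values show inhibition; negative values down to -100 show cell death.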 Values without a mark were called inactive. The source made the active and inactive calls. Rule for the calls: active = growth percent below 10; inactive = the rest.

Common to all, as to assay: NCI-60 one-dose screen, 48 h (100 = growth as untreated, 0 = no growth, -100 = all killed)
One assay concerns NCI-H23 lung. To be noted: 10 µM unless noted.
The subject of a further assay is NCI-H226 lung. To be noted: 10 µM unless noted.
The subject of another assay is NCI-H322M lung. Conditions: 10 µM unless noted.
A further assay concerns HOP-62 NSCLC. Conditions: 10 µM unless noted.
The subject of the next assay is NCI-H460 lung. Conditions: 10 µM unless noted.
For another assay, the system named is HOP-92 NSCLC. Conditions: 10 µM unless noted.
The test system of the next assay is NCI-H522 lung. To be noted: 10 µM unless noted.
The subject of the next assay is A549/ATCC NSCLC. To be noted: 10 µM unless noted.
Another assay concerns COLO 205 colon. Conditions: 10 µM unless noted.
A further assay has as its system DU-145 prostate. To be noted: 10 µM unless noted.
The next assay has as its system K-562 leukemia. Conditions: 10 µM unless noted.
The subject of the next assay is MALME-3M melanoma. To be noted: 10 µM unless noted.
Another assay has as its system RXF 393 renal. Conditions: 10 µM unless noted.
Another assay deals with SF-268 CNS. To be noted: 10 µM unless noted.
The next assay concerns SF-295 CNS. Conditions: 10 µM unless noted.
In another assay the test system is SF-539 CNS. Conditions: 10 µM unless noted.
The test system of another assay is UACC-257 melanoma. To be noted: 10 µM.
A further assay concerns M14 melanoma. To be noted: 10 µM unless noted.
The subject of the next assay is 786-0 renal. Conditions: 10 µM unless noted.
In the next assay the test system is MDA-MB-231 breast. Conditions: 10 µM unless noted.

In the case of `Oc1ccc(N=Cc2ccccc2)cc1`, the growth in the assay with NCI-H23 lung was 88.5%; with NCI-H226 lung it was 111%; with NCI-H322M lung, 103%; in the assay with HOP-62 NSCLC it was 115%; in the assay on NCI-H460 lung, 102%; in the assay on HOP-92 NSCLC it was 51.9%. The growth in the assay on NCI-H522 lung is 67.7%; in the assay with A549/ATCC NSCLC it was 103%; in the assay on COLO 205 colon, 113%; with DU-145 prostate, 89.5%; in the assay with K-562 leukemia, 32.6%; in the assay on MALME-3M melanoma, 83.5%. Further, the growth with RXF 393 renal was 114%; in the assay on SF-268 CNS, 95.9%; with SF-295 CNS, 112%; in the assay on SF-539 CNS it was 94.9%; in the assay on UACC-257 melanoma, 106%; in the assay on M14 melanoma, 91.5%.

`COc1cccc(C2CC(=O)Nc3c2c(C)nn3-c2nc3ccccc3[nH]2)c1OC` (configuration not stated): the growth was 50.5% with NCI-H23 lung; 55.1% with NCI-H226 lung; 60% with NCI-H322M lung; 57.4% in the assay on HOP-62 NSCLC; 50.2% in the assay on NCI-H460 lung; 85.4% with HOP-92 NSCLC. For the same compound, the growth in the assay on NCI-H522 lung is 87.8%; in the assay with 786-0 renal, 91.7%; in the assay on COLO 205 colon, 98.1%; with DU-145 prostate, 76.5%; with K-562 leukemia, 40.9%; in the assay on MALME-3M melanoma, 52.3%. Moreover, the growth in the assay with MDA-MB-231 breast is 82.1%; in the assay with RXF 393 renal it was 64.2%; in the assay with SF-268 CNS, 76.4%; in the assay with SF-295 CNS, 7.64% (active); with SF-539 CNS it was 99.7%; in the assay with UACC-257 melanoma, 79.1%. Moreover, the growth in the assay on M14 melanoma is 65.4%.

As to `CNC(C)=O`, the growth in the assay on NCI-H23 lung was 95.3%; in the assay on NCI-H226 lung, 95.1%; in the assay on NCI-H322M lung, 92%; in the assay on HOP-62 NSCLC, 94.4%; with NCI-H460 lung it was 106%; in the assay on HOP-92 NSCLC, 103%. The growth was 89% in the assay with NCI-H522 lung; 106% with 786-0 renal; 98.8% with COLO 205 colon; 99.5% in the assay with DU-145 prostate; 90.3% in the assay with K-562 leukemia; 86.1% in the assay on MALME-3M melanoma. Further, the growth with RXF 393 renal was 105%; in the assay with SF-268 CNS, 98.4%; in the assay with SF-295 CNS, 93.7%; in the assay on SF-539 CNS, 89.8%; in the assay on UACC-257 melanoma it was 102%; in the assay with M14 melanoma it was 108%.

Take `COc1ccc(/C=c2\sc3n(c2=O)C2C(NN=3)N(C)C(=O)N2C)cc1` (configuration not stated): the growth in the assay on NCI-H23 lung was 36.3%; with NCI-H226 lung, 94.1%; in the assay with NCI-H322M lung, 46.6%; in the assay with HOP-62 NSCLC, 21%; in the assay on NCI-H460 lung, 9.54% (active); in the assay on HOP-92 NSCLC it was 54.7%. Besides, the growth is 10.1% with NCI-H522 lung; 23% in the assay with 786-0 renal; -8.52% (active) with COLO 205 colon; 9.2% (active) in the assay on DU-145 prostate; -34.6% (active) with K-562 leukemia; 25% in the assay on MALME-3M melanoma. Besides, the growth was 42.5% in the assay with MDA-MB-231 breast; 71.3% in the assay with SF-268 CNS; -7.19% (active) with SF-295 CNS; -16.6% (active) with SF-539 CNS; 15.4% in the assay on M14 melanoma.

With `Nc1c(C(=O)Nc2cccc(C(F)(F)F)c2)sc2nc3c(cc12)CCCCC3`, the growth with NCI-H23 lung is 3.46% (active); in the assay with NCI-H226 lung, 11.3%; in the assay with NCI-H322M lung it was -5.26% (active); with HOP-62 NSCLC it was 3.07% (active); with NCI-H460 lung, 10.3%; in the assay with HOP-92 NSCLC, 17.5%. The growth in the assay with NCI-H522 lung was 20%; in the assay with 786-0 renal it was -62.8% (active); with COLO 205 colon it was 65.1%; with DU-145 prostate, 44.1%; in the assay on K-562 leukemia, 36.9%; in the assay on MALME-3M melanoma, -20.4% (active). Further, the growth with MDA-MB-231 breast was -29.5% (active); in the assay on RXF 393 renal, -20.7% (active); with SF-268 CNS, 25.8%; with SF-295 CNS it was 11.7%; with SF-539 CNS it was -63.3% (active); in the assay with UACC-257 melanoma it was 18.6%. Besides, the growth with M14 melanoma was 49.6%.

In the case of `CC1(C)OC2COC3(C(=O)O)OC(C)(C)OC3C2O1` (configuration not stated), the growth is 97.8% with NCI-H23 lung; 99.9% in the assay on NCI-H226 lung; 98.6% in the assay with NCI-H322M lung; 91.2% with HOP-62 NSCLC; 103% in the assay on NCI-H460 lung; 98.3% with HOP-92 NSCLC. The growth in the assay with NCI-H522 lung is 90.2%; in the assay with 786-0 renal, 104%; in the assay with COLO 205 colon, 98.8%; in the assay on DU-145 prostate, 108%; in the assay on K-562 leukemia, 101%; in the assay with MALME-3M melanoma it was 109%. Moreover, the growth was 88.3% with MDA-MB-231 breast; 111% in the assay on RXF 393 renal; 95.9% in the assay with SF-268 CNS; 103% with SF-295 CNS; 101% in the assay on SF-539 CNS; 99.9% with M14 melanoma.

Consider `Cc1cccc(NC(=O)c2sc3nc4c(cc3c2N)CCC4)c1C`, for which the growth in the assay with NCI-H23 lung was 36%; in the assay on NCI-H226 lung it was 43.7%; in the assay with NCI-H322M lung, 40.1%; in the assay with HOP-62 NSCLC, 35.6%; in the assay on NCI-H460 lung it was 10.8%; in the assay on HOP-92 NSCLC, 17.7%. The growth in the assay with NCI-H522 lung was -16.5% (active); with 786-0 renal, 42.7%; in the assay with COLO 205 colon, 6.68% (active); in the assay on DU-145 prostate it was 10.6%; in the assay on K-562 leukemia, 13.8%; in the assay with MALME-3M melanoma, 45.5%. Besides, the growth was 30.6% in the assay with MDA-MB-231 breast; -4.81% (active) in the assay with RXF 393 renal; 35.1% in the assay with SF-268 CNS; 4.77% (active) in the assay on SF-295 CNS; 1.33% (active) in the assay on SF-539 CNS; 54.8% with UACC-257 melanoma. Besides, in the assay with M14 melanoma, the growth is 19.1%.

For the compound `Cn1c(-c2nonc2NC(=O)c2ccc(F)cc2)nc2ccccc21`, the growth with NCI-H23 lung was 108%; in the assay with NCI-H226 lung it was 96%; in the assay on NCI-H322M lung, 102%; with HOP-62 NSCLC it was 120%; in the assay with NCI-H460 lung, 101%; in the assay with HOP-92 NSCLC it was 104%. Also, the growth in the assay on NCI-H522 lung was 95.2%; in the assay with 786-0 renal, 98.6%; with COLO 205 colon it was 117%; in the assay on DU-145 prostate, 107%; with K-562 leukemia, 9.03% (active); with MALME-3M melanoma, 123%. The growth with MDA-MB-231 breast is 129%; in the assay with RXF 393 renal, 109%; with SF-268 CNS, 109%; with SF-295 CNS it was 98.5%; in the assay on SF-539 CNS, 103%; in the assay with UACC-257 melanoma it was 97.2%. Besides, the growth in the assay on M14 melanoma is 106%.
